Hit rate of the full screen: of about 330,000 compounds, about 960 (0.29%) were called active. Only a selection was taken, and actives are over-represented in it overall. A number with no mark means an inactive call.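 How the source made its calls: active means compounds whose signal lies at least 3.5 SD above the mean of all wells on their plate; inactive means the rest.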
experiment: inducers of MIN6 beta-cell proliferation, primary screen, ATP luminescence, uHTS (AID 2380); settings: MIN6 cells proliferation, ATPlite luminescence, 48 h; at 10 µM; active compounds read high; 100% = growth in 10% serum; cells starved in 0.2% serum;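 further: 0% = DMSO-treated cells in low-serum medium and 100% = 10% serum control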

Question: For Cc1scc(C(=O)NNC(=S)NCc2ccccc2)c1C, which proliferation is on record?
Answer: 0%

Question: For Nc1[nH]c(=S)nc2nc(-c3ccccc3)c(-c3ccccc3)nc12, which proliferation is on record?
Answer: -5.91%

Question: Which proliferation does the source give for COC(=O)C(C(=O)Nc1cccc(C)n1)C1CCCCCC1 (centres undefined) here?
Answer: 0%

Question: With O=C(Nn1c(-c2ccc(Cl)cc2)nc2ccccc2c1=O)c1cccnc1Cl as the compound, how does the proliferation read?
Answer: -0.79%

Question: For Cc1ccccc1NC(=S)NNC(=O)c1cccc(Br)c1, which proliferation is on record?
Answer: 13.8% (active)

Question: Which proliferation does the source give for CCCCC(=O)NCc1ccc(F)cc1 here?
Answer: 0%

Question: With CC1(C)C2CC=C(/C=N/NC(=O)C3CC3)C1C2 (centres undefined) as the compound, how does the proliferation read?
Answer: 7.56% (active)

Question: Which proliferation does the source give for COCCNc1nc(-c2ccccc2)nc2c1oc1ccccc12 here?
Answer: 6.28% (active)

Question: For CC(=O)Nc1ccc(NC(=O)C(C)OC(=O)c2ccccc2C(=O)c2ccc(Cl)c([N+](=O)[O-])c2)cc1 (centres undefined), which proliferation is on record?
Answer: -5.3%

Question: For C=CCn1nc(-c2ccccc2)c2c(C)onc2c1=O, which proliferation is on record?
Answer: 2.27%

Question: With O=C(NCc1ccc2c(c1)OCO2)c1cc2c(s1)CS(=O)(=O)C2 as the compound, how does the proliferation read?
Answer: -0.86%

Question: For CC(C)OCCCNC(=S)N1CCC(C(=O)c2ccc3c(c2)OCCO3)CC1, which proliferation is on record?
Answer: -1.17%

Question: With Cc1ccc(-n2c(SCC(=O)N/N=C/C=C/c3ccccc3[N+](=O)[O-])nc3ccccc3c2=O)cc1 as the compound, how does the proliferation read?
Answer: -2.84%

Question: For O=C(CN1CCN(c2ccc(F)cc2)CC1)Nc1cccc(C(F)(F)F)c1, which proliferation is on record?
Answer: -3.27%

Question: Which proliferation does the source give for CCn1c(=O)n(CC)c2cc(N3CCCC3)c(NC(=O)c3ccccc3Br)cc21 here?
Answer: 13.7% (active)

Question: Which proliferation does the source give for CC(NC(=O)C1CCCN(S(=O)(=O)c2ccc(-n3cnnn3)cc2)C1)c1ccc(F)cc1 (centres undefined) here?
Answer: -0.52%

Question: For Cc1csc(NC(=S)Nc2cccc(Cl)c2)n1, which proliferation is on record?
Answer: -2.77%

Question: With Cc1ccc(C(=O)NC(=S)Nc2ccc(N3CCOCC3)cc2)cc1 as the compound, how does the proliferation read?
Answer: -3.24%

Question: For COc1ccc(N2CCN(C(CNS(=O)(=O)c3ccc(C)cc3)c3ccccc3)CC2)cc1 (centres undefined), which proliferation is on record?
Answer: -4.55%

Question: Which proliferation does the source give for COc1ccc(C)cc1Nc1nc(C)nc2c1oc1ccccc12 here?
Answer: -4.77%

Question: With O=C(OCCN1CCOCC1)C1(c2ccccc2)CCCCC1 as the compound, how does the proliferation read?
Answer: 5.6%

Question: Which proliferation does the source give for COc1cc(N=Cc2c(O)c3ccccc3oc2=O)c(OC)cc1Cl here?
Answer: 0.34%

Question: For FC(F)(F)c1cccc(NC(=S)Nc2cccc(Cl)c2)c1, which proliferation is on record?
Answer: -6.83%

Question: With CCCCn1c(N)c(N(CC)C(=O)/C=C/c2ccco2)c(=O)[nH]c1=O as the compound, how does the proliferation read?
Answer: -1.59%

Question: For CN(Cc1c(F)cccc1Cl)S(=O)(=O)c1cccs1, which proliferation is on record?
Answer: 0%

Question: Which proliferation does the source give for COc1cccc(N=c2oc3c(C)ncc(CO)c3cc2C(N)=O)c1 here?
Answer: -0.09%

Question: For Cc1cccc2c1-c1sc(C(=O)NCCCN3CCc4ccccc4C3)cc1CO2, which proliferation is on record?
Answer: -7.36%

Question: For COc1cccc(CNC(=O)C2CCCN(c3ncnc4c3nc3n4CCCCC3)C2)c1 (centres undefined), which proliferation is on record?
Answer: 7.08% (active)

Question: Which proliferation does the source give for O=C(O)c1cc(S(=O)(=O)N(Cc2ccccc2)c2cccc(C(F)(F)F)c2)ccc1Cl here?
Answer: -1%

Question: Which proliferation does the source give for Cc1cc(C)c2c(-n3cccc3)c(NC(=O)OCc3ccccc3)sc2n1 here?
Answer: -5.05%

Question: With CC(C)(C)C1CCC(OC(=O)CCC(=O)Nc2ccccc2)CC1 (centres undefined) as the compound, how does the proliferation read?
Answer: 0%

Question: Which proliferation does the source give for O=C(CC1CCCCC1)NCc1ccc(F)cc1 here?
Answer: -3.62%

Question: Which proliferation does the source give for CC(C)(C)C(=O)c1cnc(Nc2ccccc2)s1 here?
Answer: -3.47%

Question: For Cc1nn(C(C)C(=O)N2CCOCC2)c(=O)c2nn(-c3ccccc3)c(C)c12 (centres undefined), which proliferation is on record?
Answer: -0.46%

Question: With Cc1ccc(O)c(NC(=O)c2cc(-c3ccco3)on2)c1 as the compound, how does the proliferation read?
Answer: -1.09%

Question: Which proliferation does the source give for CC(C)Cc1nc(Nc2ccc(S(=O)(=O)N3CCCC3)cc2)c2nnn(Cc3ccccc3)c2n1 here?
Answer: -0.74%

Question: With N#Cc1cccc(CN2CCC(=O)N([C@H](CO)c3ccccc3)CC2)c1 as the compound, how does the proliferation read?
Answer: 14.7% (active)

Question: For COc1cc2cc(CN(CCN3CCCC3)C(=O)Nc3ccccc3Cl)c(=O)[nH]c2cc1OC, which proliferation is on record?
Answer: -1.42%

Question: Which proliferation does the source give for COc1ccc(CNC(=O)C(C)n2nc(C)c3c(C)n(-c4ccccc4)nc3c2=O)c(OC)c1 (centres undefined) here?
Answer: 0.39%

Question: For C[n+]1cc(-c2ccccc2)oc1-c1ccccc1, which proliferation is on record?
Answer: -1.56%

Question: With CNc1[nH]ncc1[N+](=O)[O-] as the compound, how does the proliferation read?
Answer: 3.19%

Question: Which proliferation does the source give for CC1(C)O[C@@H]2[C@H](O1)[C@@H](CO)O[C@H]2n1c(N2CCCCC2)nc2c(N)ncnc21 here?
Answer: 1.62%

Question: For CC1CN(C(=O)CCC(=O)NCc2cccnc2)c2ccccc2O1 (centres undefined), which proliferation is on record?
Answer: -2.56%

Question: With COC(=O)c1ccc(CN2CCN(CCCc3ccccc3)C(CCO)C2)cc1 (centres undefined) as the compound, how does the proliferation read?
Answer: -3.99%

Reference: PubChem BioAssay AID2380 (Sanford-Burnham Center for Chemical Genomics, 2010)
